Laboratory results taken from publication PMC9911399, “Two distinct binding modes provide the RNA-binding protein RbFox with extraordinary sequence specificity”.
Positions count from the first letter of the chain named. Whole data set: some 16,000 sequences, median “ka relative to ugcaugu” near 0.096, cut for the highest 2% near 0.35. This excerpt belongs to a sample that is enriched for the highest values.

T1: RBFOX1 RRM RbFoxmut (Fox-RRM*) (Homo sapiens, UniProt Q9NWB1 109-208, R118D;E147R;N151S;E152T)
T1 sequence: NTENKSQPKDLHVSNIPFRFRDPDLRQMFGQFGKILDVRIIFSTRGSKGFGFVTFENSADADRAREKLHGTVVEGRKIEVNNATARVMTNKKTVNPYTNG

B1: UCCCUCG (DNA:RNA)
RNA: GGGAGACCGGAAUUCAGAUUGUCCUCCCUCGUUAAAUCCCGUCGUAGCCACCA
DNA 1: CAATCTGAATTCCGGTCTCCC
DNA 2: TGGTGGCTACGACGGGATT
B2: CAACAUU (DNA:RNA)
RNA: B1 RNA with U25C, C26A, C27A, U29A, C30U, G31U
DNA 1: CAATCTGAATTCCGGTCTCCC
DNA 2: TGGTGGCTACGACGGGATT
B3: UUGUUCU (DNA:RNA)
RNA: B1 RNA with C26U, C27G, C28U, G31U
DNA 1: CAATCTGAATTCCGGTCTCCC
DNA 2: TGGTGGCTACGACGGGATT
B4: AGUGUUG (DNA:RNA)
RNA: B1 RNA with U25A, C26G, C27U, C28G, C30U
DNA 1: CAATCTGAATTCCGGTCTCCC
DNA 2: TGGTGGCTACGACGGGATT
B5: AGUCACC (DNA:RNA)
RNA: B1 RNA with U25A, C26G, C27U, U29A, G31C
DNA 1: CAATCTGAATTCCGGTCTCCC
DNA 2: TGGTGGCTACGACGGGATT
B6: UGUACCC (DNA:RNA)
RNA: B1 RNA with C26G, C27U, C28A, U29C, G31C
DNA 1: CAATCTGAATTCCGGTCTCCC
DNA 2: TGGTGGCTACGACGGGATT
B7: GCAGACU (DNA:RNA)
RNA: B1 RNA with U25G, C27A, C28G, U29A, G31U
DNA 1: CAATCTGAATTCCGGTCTCCC
DNA 2: TGGTGGCTACGACGGGATT
B8: CGGUCGU (DNA:RNA)
RNA: GGGAGACCGGAAUUCAGAUUGUCCCGGUCGUUUAAAUCCCGUCGUAGCCACCA
DNA 1: CAATCTGAATTCCGGTCTCCC
DNA 2: TGGTGGCTACGACGGGATT
B9: ACGUAUG (DNA:RNA)
RNA: B8 RNA with C25A, G26C, C29A, G30U, U31G
DNA 1: CAATCTGAATTCCGGTCTCCC
DNA 2: TGGTGGCTACGACGGGATT
B10: GUCGGUA (DNA:RNA)
RNA: B1 RNA with U25G, C26U, C28G, U29G, C30U, G31A
DNA 1: CAATCTGAATTCCGGTCTCCC
DNA 2: TGGTGGCTACGACGGGATT
B11: GGUAUUG (DNA:RNA)
RNA: B1 RNA with U25G, C26G, C27U, C28A, C30U
DNA 1: CAATCTGAATTCCGGTCTCCC
DNA 2: TGGTGGCTACGACGGGATT
B12: CAGUAUG (DNA:RNA)
RNA: B8 RNA with G26A, C29A, G30U, U31G
DNA 1: CAATCTGAATTCCGGTCTCCC
DNA 2: TGGTGGCTACGACGGGATT
B13: CCCAGUA (DNA:RNA)
RNA: B1 RNA with U25C, C28A, U29G, C30U, G31A
DNA 1: CAATCTGAATTCCGGTCTCCC
DNA 2: TGGTGGCTACGACGGGATT
B14: GGUAUGU (DNA:RNA)
RNA: B8 RNA with C25G, G27U, U28A, C29U
DNA 1: CAATCTGAATTCCGGTCTCCC
DNA 2: TGGTGGCTACGACGGGATT
B15: AGUAUGU (DNA:RNA)
RNA: B8 RNA with C25A, G27U, U28A, C29U
DNA 1: CAATCTGAATTCCGGTCTCCC
DNA 2: TGGTGGCTACGACGGGATT
B16: GGUAUUA (DNA:RNA)
RNA: B8 RNA with C25G, G27U, U28A, C29U, G30U, U31A
DNA 1: CAATCTGAATTCCGGTCTCCC
DNA 2: TGGTGGCTACGACGGGATT
B17: GGUCCGU (DNA:RNA)
RNA: B8 RNA with C25G, G27U, U28C
DNA 1: CAATCTGAATTCCGGTCTCCC
DNA 2: TGGTGGCTACGACGGGATT
B18: ACGUCCC (DNA:RNA)
RNA: B8 RNA with C25A, G26C, G30C, U31C
DNA 1: CAATCTGAATTCCGGTCTCCC
DNA 2: TGGTGGCTACGACGGGATT
B19: ACGUAGC (DNA:RNA)
RNA: B8 RNA with C25A, G26C, C29A, U31C
DNA 1: CAATCTGAATTCCGGTCTCCC
DNA 2: TGGTGGCTACGACGGGATT
B20: CUUACUC (DNA:RNA)
RNA: B8 RNA with G26U, G27U, U28A, G30U, U31C
DNA 1: CAATCTGAATTCCGGTCTCCC
DNA 2: TGGTGGCTACGACGGGATT
B21: AACUUUU (DNA:RNA)
RNA: B8 RNA with C25A, G26A, G27C, C29U, G30U
DNA 1: CAATCTGAATTCCGGTCTCCC
DNA 2: TGGTGGCTACGACGGGATT
B22: AGUUUGA (DNA:RNA)
RNA: B8 RNA with C25A, G27U, C29U, U31A
DNA 1: CAATCTGAATTCCGGTCTCCC
DNA 2: TGGTGGCTACGACGGGATT
B23: UCUACAC (DNA:RNA)
RNA: B1 RNA with C27U, C28A, U29C, C30A, G31C
DNA 1: CAATCTGAATTCCGGTCTCCC
DNA 2: TGGTGGCTACGACGGGATT
B24: CAUCGCC (DNA:RNA)
RNA: B1 RNA with U25C, C26A, C27U, U29G, G31C
DNA 1: CAATCTGAATTCCGGTCTCCC
DNA 2: TGGTGGCTACGACGGGATT
B25: UACCUUG (DNA:RNA)
RNA: B1 RNA with C26A, C30U
DNA 1: CAATCTGAATTCCGGTCTCCC
DNA 2: TGGTGGCTACGACGGGATT
B26: UUUAACG (DNA:RNA)
RNA: B1 RNA with C26U, C27U, C28A, U29A
DNA 1: CAATCTGAATTCCGGTCTCCC
DNA 2: TGGTGGCTACGACGGGATT
B27: GGUCAAC (DNA:RNA)
RNA: B8 RNA with C25G, G27U, U28C, C29A, G30A, U31C
DNA 1: CAATCTGAATTCCGGTCTCCC
DNA 2: TGGTGGCTACGACGGGATT
B28: AUAUCUA (DNA:RNA)
RNA: B8 RNA with C25A, G26U, G27A, G30U, U31A
DNA 1: CAATCTGAATTCCGGTCTCCC
DNA 2: TGGTGGCTACGACGGGATT
B29: GGGUAGA (DNA:RNA)
RNA: B8 RNA with C25G, C29A, U31A
DNA 1: CAATCTGAATTCCGGTCTCCC
DNA 2: TGGTGGCTACGACGGGATT
B30: CCCUAUG (DNA:RNA)
RNA: B1 RNA with U25C, C28U, U29A, C30U
DNA 1: CAATCTGAATTCCGGTCTCCC
DNA 2: TGGTGGCTACGACGGGATT
B31: UAGUAUG (DNA:RNA)
RNA: B8 RNA with C25U, G26A, C29A, G30U, U31G
DNA 1: CAATCTGAATTCCGGTCTCCC
DNA 2: TGGTGGCTACGACGGGATT
B32: GGGUAUG (DNA:RNA)
RNA: B8 RNA with C25G, C29A, G30U, U31G
DNA 1: CAATCTGAATTCCGGTCTCCC
DNA 2: TGGTGGCTACGACGGGATT
B33: CCAUAUG (DNA:RNA)
RNA: B8 RNA with G26C, G27A, C29A, G30U, U31G
DNA 1: CAATCTGAATTCCGGTCTCCC
DNA 2: TGGTGGCTACGACGGGATT
B34: GUUAUGU (DNA:RNA)
RNA: B8 RNA with C25G, G26U, G27U, U28A, C29U
DNA 1: CAATCTGAATTCCGGTCTCCC
DNA 2: TGGTGGCTACGACGGGATT
B35: UAGUAUC (DNA:RNA)
RNA: B8 RNA with C25U, G26A, C29A, G30U, U31C
DNA 1: CAATCTGAATTCCGGTCTCCC
DNA 2: TGGTGGCTACGACGGGATT
B36: UAGUAAA (DNA:RNA)
RNA: B8 RNA with C25U, G26A, C29A, G30A, U31A
DNA 1: CAATCTGAATTCCGGTCTCCC
DNA 2: TGGTGGCTACGACGGGATT
B37: GUAUGUU (DNA:RNA)
RNA: B8 RNA with C25G, G26U, G27A, C29G, G30U
DNA 1: CAATCTGAATTCCGGTCTCCC
DNA 2: TGGTGGCTACGACGGGATT
B38: GUUUAUG (DNA:RNA)
RNA: B8 RNA with C25G, G26U, G27U, C29A, G30U, U31G
DNA 1: CAATCTGAATTCCGGTCTCCC
DNA 2: TGGTGGCTACGACGGGATT
B39: GGGGGUA (DNA:RNA)
RNA: B8 RNA with C25G, U28G, C29G, G30U, U31A
DNA 1: CAATCTGAATTCCGGTCTCCC
DNA 2: TGGTGGCTACGACGGGATT
B40: CCGUAUG (DNA:RNA)
RNA: B8 RNA with G26C, C29A, G30U, U31G
DNA 1: CAATCTGAATTCCGGTCTCCC
DNA 2: TGGTGGCTACGACGGGATT

Each binder was assayed against T1, RBFOX1 RRM RbFoxmut (Fox-RRM*) (assay: EMSA; HiTS-Eq, 1 nM pool, 10 min; buffer printed only for the single-RNA assays: 10 mM Tris pH 7.5, 150 mM NaCl, 3.4 mM EDTA, 0.001% NP-40, 30 C). Conditions: tags: His6 N-terminal (pET28a); label: 5' 32P.
Summary of the method: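 Relative association constants, normalised to the cognate motif, were derived by comparing read counts of each RNA species with those of the control reaction. The RNA sequenced was the free fraction, separated by 8% native PAGE after a 10 min equilibration in 50 µL of 1 nM 5′-radiolabelled RNA (7 randomized nucleotides) with increasing concentrations of purified wild-type or mutant RbFox RRM.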

| Binder | binding signal |
| --- | --- |
| B1 | 0.133 KA relative to UGCAUGU |
| B2 | 0.0738 KA relative to UGCAUGU |
| B3 | 0.113 KA relative to UGCAUGU |
| B4 | 0.186 KA relative to UGCAUGU |
| B5 | 0.0525 KA relative to UGCAUGU |
| B6 | 0.0834 KA relative to UGCAUGU |
| B7 | 0.0704 KA relative to UGCAUGU |
| B8 | 0.104 KA relative to UGCAUGU |
| B9 | 0.385 KA relative to UGCAUGU |
| B10 | 0.2 KA relative to UGCAUGU |
| B11 | 0.466 KA relative to UGCAUGU |
| B12 | 0.566 KA relative to UGCAUGU |
| B13 | 0.116 KA relative to UGCAUGU |
| B14 | 0.662 KA relative to UGCAUGU |
| B15 | 0.351 KA relative to UGCAUGU |
| B16 | 0.107 KA relative to UGCAUGU |
| B17 | 0.136 KA relative to UGCAUGU |
| B18 | 0.056 KA relative to UGCAUGU |
| B19 | 0.122 KA relative to UGCAUGU |
| B20 | 0.0513 KA relative to UGCAUGU |

| Binder | binding signal |
| --- | --- |
| B21 | 0.0643 KA relative to UGCAUGU |
| B22 | 0.169 KA relative to UGCAUGU |
| B23 | 0.0553 KA relative to UGCAUGU |
| B24 | 0.125 KA relative to UGCAUGU |
| B25 | 0.1 KA relative to UGCAUGU |
| B26 | 0.112 KA relative to UGCAUGU |
| B27 | 0.052 KA relative to UGCAUGU |
| B28 | 0.124 KA relative to UGCAUGU |
| B29 | 0.134 KA relative to UGCAUGU |
| B30 | 0.101 KA relative to UGCAUGU |
| B31 | 0.674 KA relative to UGCAUGU |
| B32 | 0.93 KA relative to UGCAUGU |
| B33 | 0.123 KA relative to UGCAUGU |
| B34 | 0.268 KA relative to UGCAUGU |
| B35 | 0.183 KA relative to UGCAUGU |
| B36 | 0.117 KA relative to UGCAUGU |
| B37 | 0.497 KA relative to UGCAUGU |
| B38 | 0.172 KA relative to UGCAUGU |
| B39 | 0.137 KA relative to UGCAUGU |
| B40 | 0.534 KA relative to UGCAUGU |
